Laboratory results from PubChem BioAssay AID1159580 (chemical genetic matrix, 2015).
In all, about 5,500 compounds went through this assay and about 2,000 (36%) were called active. Not shown: some 18% with an inconclusive outcome. This is one part of the list. A number with no mark means an inactive call. No stated cut-off is given here; in the data, active means normalized growth mostly below about 0.91 (no sharp cut-off); inconclusive means no clear call, values can overlap the other calls; inactive means mostly above about 0.92.

Assay: chemical genetic growth profiling, strain panel (AID 1159580);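 further: tested at 20 µM; growth read once vehicle control cultures reached saturation at 30 °C; 1 = growth at the plate median or of vehicle wells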
Conditions: S. cerevisiae deletion strains, growth OD
[1] = locus YDL101C, strain DUN1, stronger effect = lower value
[2] = locus YHR030C, strain SLT2, stronger effect = lower value

CN(C)/C=C1/C(=O)NN=C1CSc1ccccn1
normalized growth (locus YAL013W, strain DEP1, stronger effect = lower value): 1
normalized growth (locus YBR229C, strain ROT2, stronger effect = lower value): 0.999
normalized growth (locus YCL061C, strain MRC1, stronger effect = lower value): 1.03
normalized growth [1]: 1.03
normalized growth (locus YDR150W, strain NUM1, stronger effect = lower value): 1.04
normalized growth (locus YEL061C, strain CIN8, stronger effect = lower value): 0.999
normalized growth (locus YGR078C, strain PAC10, stronger effect = lower value): 1.02
normalized growth [2]: 1.09
normalized growth (locus YHR087W, strain rtc3, stronger effect = lower value): 0.948
normalized growth (locus YJR043C, strain POL32, stronger effect = lower value): 1.02
normalized growth (locus YJR075W, strain HOC1, stronger effect = lower value): 1.01
normalized growth (locus YKL190W, strain CNB1, stronger effect = lower value): 1.02
normalized growth (locus YLR039C, strain RIC1, stronger effect = lower value): 1.11
normalized growth (locus YLR058C, strain SHM2 (second series), stronger effect = lower value): 0.974
normalized growth (locus YLR085C, strain ARP6, stronger effect = lower value): 1.05
normalized growth (locus YLR262C, strain YPT6, stronger effect = lower value): 1.02
normalized growth (locus YML094W, strain GIM5, stronger effect = lower value): 1.01
normalized growth (locus YMR219W, strain ESC1, stronger effect = lower value): 0.982
normalized growth (locus YMR263W, strain SAP30, stronger effect = lower value): 1.01
normalized growth (locus YMR307W, strain GAS1, stronger effect = lower value): 1.07
normalized growth (locus YNL153C, strain GIM3, stronger effect = lower value): 1.03
normalized growth (locus YNL298W, strain CLA4 (second series), stronger effect = lower value): 1.04
normalized growth (locus YNL322C, strain KRE1, stronger effect = lower value): 0.985
normalized growth (locus YNR030W, strain Alg12, stronger effect = lower value): 1.01
normalized growth (locus YPL055C, strain LGE1, stronger effect = lower value): 0.972
normalized growth (locus YPL241C, strain CIN2, stronger effect = lower value): 1
normalized growth (locus YPR135W, strain CTF4, stronger effect = lower value): 1.09

O=C(Nc1cc2c(s1)-c1cc(Cl)ccc1SC2)Oc1ccccc1
normalized growth (locus YAR019C, strain CDC15, stronger effect = lower value): 0.977
normalized growth (locus YBL105C, strain PKC1, stronger effect = lower value): 1.01
normalized growth (locus YBR135W, strain CKS1, stronger effect = lower value): 1.01
normalized growth (locus YBR136W, strain MEC1, stronger effect = lower value): 0.995
normalized growth (locus YBR160W, strain CDC28, stronger effect = lower value): 0.99
normalized growth (locus YDL017W, strain CDC7, stronger effect = lower value): 1.01
normalized growth (locus YDL028C, strain MPS1, stronger effect = lower value): 0.984
normalized growth [1]: 0.989
normalized growth (locus YDL108W, strain KIN28, stronger effect = lower value): 0.986
normalized growth (locus YDL132W, strain cdc53, stronger effect = lower value): 1
normalized growth (locus YDL214C, strain PRR2, stronger effect = lower value): 0.928
normalized growth (locus YDR052C, strain DBF4, stronger effect = lower value): 0.997
normalized growth (locus YDR054C, strain cdc34, stronger effect = lower value): 0.999
normalized growth (locus YDR226W, strain ADK1, stronger effect = lower value): 1
normalized growth (locus YDR477W, strain SNF1, stronger effect = lower value): 0.964
normalized growth (locus YER123W, strain YCK3, stronger effect = lower value): 0.936
normalized growth (locus YER133W, strain GLC7, stronger effect = lower value): 0.972
normalized growth (locus YFL009W, strain cdc4, stronger effect = lower value): 0.997
normalized growth (locus YFL029C, strain CAK1, stronger effect = lower value): 0.978
normalized growth (locus YFR003C, strain YPI1, stronger effect = lower value): 0.998
normalized growth (locus YFR019W, strain FAB1, stronger effect = lower value): 0.927
normalized growth (locus YFR028C, strain CDC14, stronger effect = lower value): 1
normalized growth (locus YGR040W, strain KSS1, stronger effect = lower value): 0.97
normalized growth (locus YGR052W, strain FMP48, stronger effect = lower value): 1.01
normalized growth (locus YGR092W, strain DBF2, stronger effect = lower value): 0.966
normalized growth [2]: 0.911
normalized growth (locus YHR079C, strain IRE1, stronger effect = lower value): 0.939
normalized growth (locus YHR082C, strain KSP1, stronger effect = lower value): 0.962
normalized growth (locus YHR205W, strain SCH9, stronger effect = lower value): 0.914
normalized growth (locus YIL147C, strain SLN1, stronger effect = lower value): 0.994
normalized growth (locus YJL095W, strain BCK1, stronger effect = lower value): 0.927
normalized growth (locus YJL128C, strain PBS2, stronger effect = lower value): 1.02
normalized growth (locus YJL157C, strain FAR1, stronger effect = lower value): 0.959
normalized growth (locus YJR016C, strain ILV3, stronger effect = lower value): 0.999
normalized growth (locus YJR066W, strain TOR1 (second series), stronger effect = lower value): 0.946
normalized growth (locus YJR066W, strain TOR1, stronger effect = lower value): 0.951
normalized growth (locus YKL048C, strain ELM1, stronger effect = lower value): 0.98
normalized growth (locus YKL067W, strain YNK1, stronger effect = lower value): 0.946
normalized growth (locus YKL101W, strain HSL1, stronger effect = lower value): 0.953
normalized growth (locus YKL193C, strain SDS22, stronger effect = lower value): 1.01
normalized growth (locus YKL203C, strain TOR2, stronger effect = lower value): 1.01
normalized growth (locus YLR113W, strain HOG1, stronger effect = lower value): 0.849 (active)
normalized growth (locus YLR133W, strain CKI1, stronger effect = lower value): 0.938
normalized growth (locus YLR403W, strain SFP1, stronger effect = lower value): 0.946
normalized growth (locus YML070W, strain DAK1, stronger effect = lower value): 0.957
normalized growth (locus YMR001C, strain CDC5, stronger effect = lower value): 1
normalized growth (locus YMR205C, strain PFK2 (second series), stronger effect = lower value): 0.966
normalized growth (locus YMR277W, strain FCP1, stronger effect = lower value): 0.999
normalized growth (locus YNL006W, strain LST8, stronger effect = lower value): 0.99
normalized growth (locus YNL020C, strain ARK1, stronger effect = lower value): 0.938
normalized growth (locus YNL161W, strain CBK1, stronger effect = lower value): 0.993
normalized growth (locus YNL183C, strain NPR1, stronger effect = lower value): 0.941
normalized growth (locus YNL207W, strain RIO2, stronger effect = lower value): 0.997
normalized growth (locus YNL222W, strain SSU72, stronger effect = lower value): 1.01
normalized growth (locus YNL307C, strain MCK1 (second series), stronger effect = lower value): 0.949
normalized growth (locus YOL078W, strain AVO1, stronger effect = lower value): 1
normalized growth (locus YOL136C, strain PFK27, stronger effect = lower value): 0.914
normalized growth (locus YOR061W, strain CKA2, stronger effect = lower value): 0.934
normalized growth (locus YOR119C, strain RIO1, stronger effect = lower value): 0.988
normalized growth (locus YOR231W, strain MKK1, stronger effect = lower value): 0.949
normalized growth (locus YOR329C, strain SCD5, stronger effect = lower value): 1
normalized growth (locus YPL031C, strain PHO85, stronger effect = lower value): 0.963
normalized growth (locus YPL153C, strain RAD53, stronger effect = lower value): 0.968
normalized growth (locus YPL204W, strain HRR25, stronger effect = lower value): 0.959
normalized growth (locus YPL209C, strain IPL1, stronger effect = lower value): 1
normalized growth (locus YPL256C, strain CLN2, stronger effect = lower value): 0.912
normalized growth (locus YPR025C, strain CCL1, stronger effect = lower value): 1.01
normalized growth (locus YPR106W, strain ISR1, stronger effect = lower value): 0.997
normalized growth (locus YPR111W, strain DBF20, stronger effect = lower value): 1.01
normalized growth (strain NNK1, stronger effect = lower value): 1
normalized growth (strain TSCII, stronger effect = lower value): 1
